This is part of a sample that, as a whole, favours compounds with a hit. Of some 79,000 tested, about 15% had one in any assay. Values without a mark were called inactive. The source made the active and inactive calls. Cut-off read from the data, not from the text of the source: active = growth inhibition above about 70%; inactive = the rest. Where a SMILES comes first, the peptide text is derived from it.

The values below come from PubChem BioAssay (NCI).

The nature of assay [1]: NCI Yeast Anticancer Drug Screen. Data for the rad50 strain (AID 155).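 Note: 0% = growth of vehicle-only cultures of the same strain.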 Conditions: S. cerevisiae rad50 strain growth inhibition; at 50.0 µM; hits give high values. A digest of the protocol:
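A DNA repair-deficient yeast mutant serves as the test organism; compound-induced growth inhibition is calculated against vehicle-treated cells.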

Assay [2] can be described thus: NCI Yeast Anticancer Drug Screen. Data for the mec2-1 strain (AID 157). Conditions: S. cerevisiae mec2-1 strain, at 50.0 µM, hits give high values. The method in brief: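 Compounds were applied to mec2-1 yeast cells. Their growth was then compared with that of vehicle-treated cultures to give growth inhibition.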
Assay [3] in a line: NCI Yeast Anticancer Drug Screen. Data for the sgs1 mgt1 strain (AID 161).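 Note: 0% = growth of cultures given vehicle only.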 Conditions: S. cerevisiae sgs1 mgt1 strain, at 50.0 µM, hits give high values. A digest of the protocol: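 Percent growth inhibition was derived by comparing compound-exposed mutant yeast with vehicle-exposed cultures. The strain carries alterations in DNA damage repair.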
Assay [4] can be described thus: NCI Yeast Anticancer Drug Screen. Data for the cln2 rad14 strain (AID 165).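 Note: 0% = growth equal to vehicle treated cultures.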 Conditions: S. cerevisiae cln2 rad14 strain, at 50.0 µM, hits give high values. A digest of the protocol: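 Strain: cln2 rad14 yeast, altered in cell cycle control and DNA damage repair. Read-out: growth inhibition vs vehicle.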
Assay [5] in a line: NCI Yeast Anticancer Drug Screen. Data for the bub3 strain (AID 167). Conditions: S. cerevisiae bub3 mutant strain, at 50.0 µM, hits give high values. The method in brief:
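Inhibition values come from growth of compound-treated mutant yeast normalised to vehicle-treated controls.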

Assay [6] in a line: NCI Yeast Anticancer Drug Screen. Data for the mlh1 rad18 strain (AID 175). Conditions: S. cerevisiae mlh1 rad18 strain growth inhibition; at 50.0 µM; hits give high values. The method in brief: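 A repair-deficient yeast strain is exposed to test compound, and growth is scored relative to vehicle-treated controls.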

Take `c1ccc(-c2nnn(CCN3CCCCC3)n2)cc1`: the growth inhibition was 33.1% in assay [1]; 20.9% in assay [2]; -3.9% in assay [3]; 12.1% in assay [4]; 34% in assay [5]; 23.5% in assay [6].

As to `O=C1Cc2c([nH]c3ccc(Cl)cc23)-c2ccccc2N1`, the growth inhibition is 5.55% in assay [1]; 2.1% in assay [2]; -50.9% in assay [3]; 13.8% in assay [4]; -7.9% in assay [5]; 17.1% in assay [6].

With `CC1CCC2(CC1)N=C1CCC(C)CC1C1(CCC(C)CC1)N2` (stereo not drawn), the growth inhibition in assay [1] is -22.4%; in assay [2], 0.25%; in assay [3] it was -32.9%; in assay [4] it was -23.1%; in assay [5], -13.2%; in assay [6] it was -11.1%.

On to `CC(C)CC(N)C(=O)NC(C)C(=O)NC(CC(C)C)C(=O)O` (stereo not drawn) (H-Leu-Ala-Leu-OH; configuration not given here), for which the growth inhibition in assay [1] is 5.95%; in assay [2], 21.4%; in assay [3], 10.9%; in assay [4] it was 1.9%; in assay [5] it was 0.5%; in assay [6] it was -3.1%.

As to `CCOC(=O)CN1CC(C2=C(O)CN(CC(=O)OCC)C2=O)=CC1=O`, the growth inhibition in assay [1] is 0.75%; in assay [2], 9.7%; in assay [3], -12.6%; in assay [4] it was 29.1%; in assay [5] it was 9.55%; in assay [6], -27%.

With `O=C(O)c1cc(O)[nH]c(=O)c1`, the growth inhibition is -12% in assay [1]; -105% in assay [2]; -22.6% in assay [3]; -48.5% in assay [4]; -26% in assay [5]; -16.2% in assay [6].

As for `[Cl][Mn][Cl]`, the growth inhibition is 10.2% in assay [1]; 6.4% in assay [2]; 17.4% in assay [3]; -7.15% in assay [4]; -4.75% in assay [5]; -0.15% in assay [6].

`O=c1c2cc([N+](=O)[O-])ccc2[nH]n1Cc1ccccn1`: the growth inhibition was 12.5% in assay [1]; 10.2% in assay [2]; -19.6% in assay [3]; 9.45% in assay [4]; -13.9% in assay [5]; 3.8% in assay [6].

For `NNC(=O)Cc1c[nH]c2ccccc12`, the growth inhibition in assay [1] was 7.1%; in assay [2], 9.4%; in assay [3], 5.85%; in assay [4], -7.55%; in assay [5], 6%; in assay [6] it was 2.25%.

For `CC(=O)N(c1c(N)[nH]c(=O)n(C)c1=O)C1OC(CO)C(O)C(O)C1O` (stereo not drawn), the growth inhibition was -1.65% in assay [1]; 2.8% in assay [2]; 19.1% in assay [3]; -5% in assay [4]; 4.3% in assay [5]; 12.4% in assay [6].

As for `O=C(O)c1ccc(Br)cc1`, the growth inhibition in assay [1] is 5.1%; in assay [2] it was -6.05%; in assay [3] it was 2.8%; in assay [4], -25.2%; in assay [5] it was 9.8%; in assay [6], 0%.

As for `O=C(c1nc2cc([N+](=O)[O-])ccc2[nH]c1=O)C(O)c1ccco1` (stereo not drawn), the growth inhibition was -8.65% in assay [1]; -25.4% in assay [2]; -25.2% in assay [3]; 13.9% in assay [4]; -35% in assay [5]; -6.35% in assay [6].

On to `NC(=O)CC(N)=O`, for which the growth inhibition in assay [1] is 6.1%; in assay [2], -5.1%; in assay [3], -2.35%; in assay [4] it was 9.4%; in assay [5] it was 1.25%; in assay [6] it was 4.6%.

Consider `O=C1CC[C@@H](NC(=O)Cc2ccccc2)C(=O)N1`, for which the growth inhibition in assay [1] is -6.65%; in assay [2], -19.3%; in assay [3] it was -12.8%; in assay [4], -6.75%; in assay [5], 2.25%; in assay [6], -9.1%.

Turning to `CCC(=O)c1ccc(OC(C)=O)cc1`, the growth inhibition in assay [1] is 36%; in assay [2], -4.75%; in assay [3] it was -4.85%; in assay [4], -23.4%; in assay [5], 5.7%; in assay [6] it was 4.65%.

In the case of `Clc1ccccc1CSc1cnnc(Cl)c1SCc1ccccc1Cl`, the growth inhibition in assay [1] is 28.6%; in assay [2], 12.2%; in assay [3], 31.6%; in assay [4], 39.6%; in assay [5] it was 5.2%; in assay [6] it was 21.9%.

As to `CCC(=O)Nc1cc(C)ccc1Cl`, the growth inhibition in assay [1] is -3.95%; in assay [2] it was -7.9%; in assay [3] it was 3.2%; in assay [4] it was -52.9%; in assay [5], 5.9%; in assay [6], -0.6%.

Turning to `CCOC(=O)C1(C(F)(F)F)N=C(CC)OC(N2CCOCC2)=N1` (stereo not drawn), the growth inhibition in assay [1] is -23.9%; in assay [2] it was -12.6%; in assay [3], -18.7%; in assay [4] it was 10.1%; in assay [5], -16%; in assay [6], -27.1%.

Regarding `OCCC(CO)Cc1ccc2c(c1)OCO2` (stereo not drawn), the growth inhibition is -26.7% in assay [1]; 2.75% in assay [2]; 9.3% in assay [3]; 10.4% in assay [4]; -14.2% in assay [5]; -36.3% in assay [6].

Regarding `Cc1cc(S(=O)(=O)O)ccc1Cl`, the growth inhibition in assay [1] is -27.3%; in assay [2] it was -8.2%; in assay [3] it was -19.3%; in assay [4] it was -38.9%; in assay [5], -0.25%; in assay [6], -31.8%.

Consider `NC(Cc1c[nH]c2ccc(Br)cc12)C(=O)O` (stereo not drawn), for which the growth inhibition is -29.4% in assay [1]; -26.7% in assay [2]; -17.9% in assay [3]; 5.4% in assay [4]; -29.8% in assay [5]; -38.1% in assay [6].

In the case of `CCN(CC)CCNC(=O)Cc1cc(O)c2c(c1O)C(=O)c1ccccc1C2=O`, the growth inhibition is 73% (active) in assay [1]; 5% in assay [2]; 76.8% (active) in assay [3]; 40.9% in assay [4]; 6.1% in assay [5]; 51.5% in assay [6].

Consider `OC(Cc1ccccn1)c1ccccc1` (stereo not drawn), for which the growth inhibition is 33.4% in assay [1]; 13.1% in assay [2]; 21.4% in assay [3]; 22.6% in assay [4]; 9.35% in assay [5]; 32.1% in assay [6].

For the compound `Cc1cc2c3c(nc2c2cc[nH]c(C)c12)CCCC3`, the growth inhibition in assay [1] is 88.2% (active); in assay [2], 92% (active); in assay [3], 92% (active); in assay [4], 91.7% (active); in assay [5], 90.8% (active); in assay [6], 91% (active).

For the compound `[Co].[O-]c1cccnc1C=Nc1ccccc1.[OH3+]`, the growth inhibition is 24.8% in assay [1]; 31.6% in assay [2]; 37.4% in assay [3]; 30.9% in assay [4]; 33.9% in assay [5]; 21.9% in assay [6].

With `C[n+]1c(-c2ccc(/C=N/NC(=O)C(=O)N/N=C/c3ccc(-c4cn5ccsc5[n+]4C)cc3)cc2)cn2ccsc21`, the growth inhibition in assay [1] is 85.5% (active); in assay [2], 88% (active); in assay [3], 86.8% (active); in assay [4] it was 76.6% (active); in assay [5], 88.7% (active); in assay [6], 86.5% (active).

`Cc1ccc(C(=O)CCC(=O)OCC(=O)c2ccc(-c3ccccc3)cc2)cc1`: the growth inhibition in assay [1] was -7.95%; in assay [2], 11.3%; in assay [3], -1%; in assay [4] it was 14.8%; in assay [5], -6%; in assay [6] it was -20.1%.

Regarding `Cn1cnc2ncnc(Oc3ccc(Cl)cc3)c21`, the growth inhibition is -13.5% in assay [1]; -10.3% in assay [2]; -2.95% in assay [3]; 4.45% in assay [4]; -27.1% in assay [5]; -14.1% in assay [6].

`CCCNC(=O)CCC(=O)NS(=O)(=O)c1ccc(Cl)cc1`: the growth inhibition in assay [1] was -14.4%; in assay [2] it was -3.05%; in assay [3], 16.5%; in assay [4], -16.4%; in assay [5], 16.1%; in assay [6], 7.15%.

In the case of `C[S+]1C=C(c2ccccc2)SC=C1c1ccccc1` (stereo not drawn), the growth inhibition in assay [1] is 35.2%; in assay [2], 32.9%; in assay [3] it was 59.6%; in assay [4], 8.3%; in assay [5], 47%; in assay [6], 55%.

Turning to `CC(=O)Nc1ccc(/C=c2\sc3nnc(CCC(=O)Nc4ccccc4Cl)n3c2=O)cc1`, the growth inhibition in assay [1] is -16.4%; in assay [2] it was -17.7%; in assay [3] it was -20.1%; in assay [4] it was 7.6%; in assay [5] it was 7.1%; in assay [6] it was -9.55%.

On to `COc1cccc(/C=C(\C#N)C(=O)c2ccccc2)c1`, for which the growth inhibition in assay [1] is 4.4%; in assay [2] it was 19.6%; in assay [3], 11.2%; in assay [4], 19.6%; in assay [5] it was 13.9%; in assay [6], 19%.

Regarding `O=C(c1ccccc1)C(O)(c1ccccc1)C(c1ccccc1)c1ccccc1` (stereo not drawn), the growth inhibition in assay [1] was 5.8%; in assay [2] it was 18.6%; in assay [3], 16.9%; in assay [4], 13%; in assay [5], 6.75%; in assay [6] it was 8.05%.

With `O=C(OCC1CCCO1)c1ccccc1` (stereo not drawn), the growth inhibition is 8.4% in assay [1]; 13.2% in assay [2]; -15.3% in assay [3]; -18.4% in assay [4]; -8.75% in assay [5]; -11% in assay [6].

Consider `O=C1C[C@H]2CCCC[C@@H]2O1`, for which the growth inhibition was 2% in assay [1]; 3.55% in assay [2]; 26.5% in assay [3]; 39.1% in assay [4]; -13.5% in assay [5]; -6% in assay [6].

Consider `COc1ccc(Nc2ccnc(N)n2)cc1`, for which the growth inhibition was 5.15% in assay [1]; -27.4% in assay [2]; 1.25% in assay [3]; -0.35% in assay [4]; 14.2% in assay [5]; -13.2% in assay [6].

As for `COC(=O)c1ccc(Cl)cc1OCC(=O)Nc1ccccc1`, the growth inhibition in assay [1] is -29.1%; in assay [2] it was -0.55%; in assay [3], -12.2%; in assay [4], -27.7%; in assay [5] it was -4.6%; in assay [6], -3.65%.

`O=C(O)C1CC2(CCC1c1ccccc1)SCCS2` (stereo not drawn): the growth inhibition in assay [1] is 6.7%; in assay [2], 1.15%; in assay [3], 12.1%; in assay [4], 13.6%; in assay [5], 6.5%; in assay [6], -9.85%.
